Reference: PubChem BioAssay AID1159580 (chemical genetic matrix, 2015)
“And” between values parts separate entries of the source, which are not always exact repeats. Identical values can stand only once. Among all 5,500 compounds or so, about 2,000 (36%) were called active. Not shown: some 18% with an inconclusive outcome. Cut-off read from the data, not from the text of the source: active = normalized growth mostly below about 0.91 (no sharp cut-off); inconclusive = no clear call, values can overlap the other calls; inactive = mostly above about 0.92. The list shows a part of the results.

Assay: chemical genetic growth profiling, strain panel (AID 1159580);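 note: tested at 20 µM; growth read once vehicle control cultures reached saturation at 30 °C; 1 = growth at the plate median or of vehicle wells; lower values mean less growth of the strain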
Settings: S. cerevisiae deletion strains, growth OD

Measured: normalized growth

C=C1c2cccc(O)c2C(O)=C2C(=O)[C@]3(O)C(O)=C(C(N)=O)C(=O)[C@@H](N(C)C)[C@@H]3[C@@H](O)[C@H]12
inactive: locus YAL013W, strain DEP1, stronger effect = lower value 0.997 | locus YAL021C, strain ccr4, stronger effect = lower value 1.02 | locus YAL026C, strain drs2, stronger effect = lower value 1.01 | locus YAL030W, strain snc1, stronger effect = lower value 1.01 | locus YBL061C, strain skt5, stronger effect = lower value 1.01 | locus YBR009C, strain hhf1, stronger effect = lower value 1 | locus YBR021W, strain FUR4, stronger effect = lower value 1.01 | locus YBR023C, strain chs3, stronger effect = lower value 1 | locus YBR171W, strain sec66, stronger effect = lower value 1.02 | locus YBR229C, strain ROT2, stronger effect = lower value 0.987 | locus YBR231C, strain swc5, stronger effect = lower value 1.02 | locus YBR279W, strain paf1, stronger effect = lower value 1.01 | locus YCL011C, strain gbp2, stronger effect = lower value 1.01 | locus YCL016C, strain dcc1, stronger effect = lower value 1.02 | locus YCL029C, strain bik1, stronger effect = lower value 0.965 | locus YCL061C, strain MRC1, stronger effect = lower value 1.02 | locus YCL069W, strain vba3, stronger effect = lower value 1.01 | locus YCR088W, strain abp1, stronger effect = lower value 0.997 | locus YDL005C, strain med2, stronger effect = lower value 1.02 | locus YDL035C, strain GPR1, stronger effect = lower value 0.98 | locus YDL040C, strain nat1, stronger effect = lower value 1.02 | locus YDL074C, strain BRE1, stronger effect = lower value 0.962 | locus YDL101C, strain DUN1, stronger effect = lower value 0.978 | locus YDL134C, strain PPH21, stronger effect = lower value 1.01 | locus YDL185W, strain tfp1, stronger effect = lower value 0.925 | locus YDL192W, strain arf1, stronger effect = lower value 0.971 | locus YDR001C, strain nth1, stronger effect = lower value 1.01 | locus YDR069C, strain doa4, stronger effect = lower value 1.01 | locus YDR101C, strain arx1, stronger effect = lower value 0.957 | locus YDR137W, strain rgp1, stronger effect = lower value 0.927 | locus YDR150W, strain NUM1, stronger effect = lower value 0.99 | locus YDR159W, strain sac3, stronger effect = lower value 1.01 | locus YDR162C, strain NBP2, stronger effect = lower value 0.981 | locus YDR195W, strain ref2 0.997 | locus YDR297W, strain sur2, stronger effect = lower value 1.01 | locus YDR318W, strain mcm21, stronger effect = lower value 0.975 | locus YDR334W, strain swr1, stronger effect = lower value 1.01 | locus YDR335W, strain msn5, stronger effect = lower value 1.01 | locus YDR388W, stronger effect = lower value 0.991 | locus YDR392W, strain spt3, stronger effect = lower value 0.957 | locus YDR502C, strain sam2, stronger effect = lower value 1 | locus YEL003W, strain gim4, stronger effect = lower value 1 | locus YEL037C, strain rad23, stronger effect = lower value 1.01 | locus YEL061C, strain CIN8 (second series), stronger effect = lower value 1.01 | locus YEL061C, strain CIN8, stronger effect = lower value 0.988 | locus YER015W, strain faa2, stronger effect = lower value 0.991 | locus YER016W, strain bim1, stronger effect = lower value 0.946 | locus YER110C, stronger effect = lower value 0.997 | locus YER111C, strain swi4, stronger effect = lower value 1.01 | locus YER155C, strain BEM2 (second series), stronger effect = lower value 0.966 | locus YER155C, strain BEM2, stronger effect = lower value 1.01 | locus YER167W, strain BCK2, stronger effect = lower value 0.992 | locus YFR010W, strain ubp6, stronger effect = lower value 1.02 | locus YGL078C, strain dbp3, stronger effect = lower value 0.993 | locus YGL086W, strain mad1, stronger effect = lower value 0.993 | locus YGL167C, strain pmr1, stronger effect = lower value 1.02 | locus YGL173C, strain kem1, stronger effect = lower value 1.01 | locus YGL227W, strain vid30, stronger effect = lower value 1.01 | locus YGL240W, strain doc1, stronger effect = lower value 1.03 | locus YGL248W, strain PDE1, stronger effect = lower value 0.979 | locus YGL253W, strain hxk2, stronger effect = lower value 1.01 | locus YGR078C, strain PAC10, stronger effect = lower value 0.928 | locus YGR135W, strain pre9, stronger effect = lower value 0.987 | locus YGR229C, strain SMI1, stronger effect = lower value 0.947 | locus YGR252W, strain gcn5, stronger effect = lower value 1.11 | locus YHR013C, strain ard1, stronger effect = lower value 1.02 | locus YHR027C, strain rpn1, stronger effect = lower value 1.01 | locus YHR030C, strain SLT2, stronger effect = lower value 0.994 and 0.979 | locus YHR079C, strain IRE1 (second series), stronger effect = lower value 0.982 | locus YHR079C, strain IRE1, stronger effect = lower value 0.978 | locus YHR094C, strain hxt1, stronger effect = lower value 0.992 | locus YHR129C, strain ARP1, stronger effect = lower value 0.982 | locus YHR142W, strain chs7, stronger effect = lower value 1.05 | locus YHR200W, strain rpn10, stronger effect = lower value 0.97 | locus YIL066C, strain RNR3, stronger effect = lower value 0.948 | locus YIL073C, strain SPO22, stronger effect = lower value 0.945 | locus YIL125W, strain kgd1, stronger effect = lower value 0.989 | locus YIR030C, strain dcg1, stronger effect = lower value 1 | locus YJL092W, strain hpr5, stronger effect = lower value 1.01 | locus YJL095W, strain BCK1 (second series), stronger effect = lower value 1.02 | locus YJL095W, strain BCK1, stronger effect = lower value 0.899 and 0.972 | locus YJL115W, strain asf1, stronger effect = lower value 1.03 | locus YJL129C, strain trk1, stronger effect = lower value 1.04 | locus YJL134W, strain LCB3, stronger effect = lower value 0.992 | locus YJL154C, strain vps35, stronger effect = lower value 1.04 | locus YJL164C, strain tpk1, stronger effect = lower value 0.983 | locus YJL166W, strain qcr8, stronger effect = lower value 1.02 | locus YJL168C, strain set2, stronger effect = lower value 0.982 | locus YJL187C, strain SWE1 (second series), stronger effect = lower value 0.929 | locus YJR043C, strain POL32, stronger effect = lower value 0.923 | locus YJR066W, strain TOR1, stronger effect = lower value 0.913
